# Assay outcomes deposited in PubChem BioAssay by Buhrlage Lab, Dana-Farber Cancer Institute and Novartis Institutes for BioMedical Research (Cambridge, Mass).
# Shown are actives, neighbours in structure and some others; about 3.4% of the full set was active somewhere.
# USP28 inh: inhibitors of human USP28 deubiquitinase; purified USP28, Ub-rhodamine cleavage fluorescence, 30 min; AID 1645857, 2021; actives 3% (n = 47,000); inhibition, % at 25 µM
# OTUD3 block: inhibitors of human OTUD3 deubiquitinase. OTU domain-containing protein 3 (Homo sapiens), Q5T2D3. purified OTUD3, Ub-rhodamine fluorescence, 2 h. inhibition, % at 25 µM. actives 0.7% (n = 47,000)
# Target sequence (Q5T2D3 whole entry, looked up, the tested form may be a part): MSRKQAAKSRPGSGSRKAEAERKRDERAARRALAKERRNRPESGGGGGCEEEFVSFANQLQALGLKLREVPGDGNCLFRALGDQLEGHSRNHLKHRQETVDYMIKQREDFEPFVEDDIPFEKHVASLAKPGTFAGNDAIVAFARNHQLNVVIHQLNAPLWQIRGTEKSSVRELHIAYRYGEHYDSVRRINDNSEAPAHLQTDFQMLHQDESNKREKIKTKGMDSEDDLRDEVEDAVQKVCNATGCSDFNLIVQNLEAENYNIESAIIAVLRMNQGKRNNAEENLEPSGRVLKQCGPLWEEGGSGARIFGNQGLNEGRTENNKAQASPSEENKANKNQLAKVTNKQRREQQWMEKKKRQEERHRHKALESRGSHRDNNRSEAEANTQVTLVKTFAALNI
# The depositor's hits bear a star; / = no result shown. No stated cut-off is given here; in the data, active means inhibition above about 30%; inactive means the rest.
SMILES,USP28 inh,OTUD3 block
Cc1ccc(-n2nc(C(=O)NC3CCCCC3)c3ncn(C)c(=O)c32)cc1,-9,-8
Cn1c(-c2nnc(SCC(=O)NCCc3ccccc3)o2)cc2ccccc21,19,17
CC(C)OCCCN1C(=O)C2C(C(=O)Nc3ccc(Oc4ccccc4)cc3)C3C=CC2(O3)C1C(=O)NC1CCCCC1 (stereo unspecified),18,33*
CCc1cc(OCC(=O)NC(c2ccccc2)c2ccccc2)ccc1Cl,4,6
Cc1noc(-c2ccc3nnc(CC(=O)Nc4ccc(F)c(C)c4)n3c2)n1,-14,-5
CCCc1cc(C2CCCN2S(=O)(=O)c2ccc3c(c2)OCCN3C(C)=O)no1 (stereo unspecified),49*,-12
c1ccc(CNc2nn3c(-c4cccnc4)cnc3s2)cc1,10,2
COc1ccccc1CNc1nccn(-c2ccc3c(c2)OCCO3)c1=O,26,6
COc1ccc2c(C)c(CC(=O)N3CCC[C@H]3C(=O)O)c(=O)oc2c1C,12,32*
O=C(COC(=O)c1cc(S(=O)(=O)N2CCOCC2)ccc1N1CCCCC1)NC1CCCc2ccccc21 (stereo unspecified),3,1
CCc1ccc(NC(=O)Cn2c(N3CCOCC3)nc3cc(C)n(C)c3c2=O)cc1,8,10
COc1ccc(NC(=O)N(C2=NCCC2)c2ccccc2)cc1,1,1
CCOc1ccc(NC(=O)COc2cccc3c2CCN(CC)C3=O)cc1,75*,0
Cc1nn(CC(=O)c2ccc3c(c2)NC(=O)CO3)c(C)c1[N+](=O)[O-],32*,-12
Cc1cc(C)cc(NC(=O)CN2C(=O)CC(c3ccccc3)Sc3ccccc32)c1 (stereo unspecified),33*,21
CCCc1nc2sc3c(NCCCN4CCOCC4)ncnc3c2c2c1CCC2,84*,-7
Cc1cccc(N2C(=O)/C(=C\c3ccc4c(c3)OCO4)c3ccccc3C2=O)c1,8,-7
O=C(Nc1ccc2c(c1)OCCO2)c1cc([N+](=O)[O-])ccc1N1CCCCC1,8,14
O=C(/C=C/c1ccc(O)c(O)c1)O[C@@H]1C[C@](O)(C(=O)O)C[C@@H](O)[C@H]1O,-15,-1
O=C(Cc1ccc(F)c(F)c1)NCc1cnc(C2CCCCO2)nc1 (stereo unspecified),-7,2
COC(=O)c1cc(NC(=O)Nc2ccccc2C(F)(F)F)ccc1N1CCOCC1,4,-16
Cc1cc(NC(=O)Cn2c(=O)n(CC3CCC(C(=O)NCCc4ccccc4)CC3)c(=O)c3ccccc32)n[nH]1 (stereo unspecified),30,36*
Cc1cc(C)c(NC(=O)CSc2nnc(Cc3cccc4ccccc34)n2C)c(C)c1,5,2
Cc1cccc(NC(=O)Nc2ccc(C)n(CC(=O)Nc3ccccc3)c2=O)c1,40*,-16
O=C(COC(=O)c1ccc(O)cc1)Nc1ccc2[nH]c(=O)[nH]c2c1,3,-4
SMILES,USP28 inh,OTUD3 block
CC1(C)Cc2c(c(N3CCOCC3)nc3sc4c(NCCCN5CCOCC5)ncnc4c23)CO1,-9,-8
O=C(C1CCCC1)N1CCC(c2nc3c(nnn3Cc3c(Cl)cccc3Cl)c(=O)[nH]2)CC1,27,14
CCn1c(SCc2nc(N)c3ccccc3n2)nc2ccccc21,42*,16
CN1CC2CN(S(=O)(=O)c3ccc(Cl)cc3)CCN2Cc2ccccc21 (stereo unspecified),-226,-160
CC(=O)c1cccc(NC(=O)c2ccc(-c3csc(C)n3)cc2)c1,21,-6
Cn1c(=O)[nH]c(=O)c2c1nc(N(CCO)CCO)n2CCc1ccccc1,6,14
N#Cc1cccc(NC(=O)Nc2cccn(Cc3ccccc3F)c2=O)c1,82*,84*
CCN1CCCC2(Cc3ccccc3CN(S(C)(=O)=O)C2)C1 (stereo unspecified),-57,-39
c1ccc(-c2ccc(-c3nc(-c4ccncc4)no3)cc2)cc1,-9,-18
C=CCOc1ccc(C2c3c(oc4ccccc4c3=O)C(=O)N2c2nc3ccc(OCC)cc3s2)cc1 (stereo unspecified),4,4
CCn1c2ccccc2c2cc(NC(=O)CSc3n[nH]c(N)n3)ccc21,21,12
Cc1snc(SCc2nc(COc3ccc(Cl)cc3Cl)n[nH]2)c1C#N,40*,26
CCc1ccc(NC(=O)COc2cccc(-n3cnnn3)c2)cc1,0,0
CC(C)c1nc2sc3c(SCC(=O)N4CCOCC4)ncnc3c2c2c1CCC2,35*,-4
CSc1ncccc1C(=O)Nc1ccnn1Cc1ccccc1,-9,-5
Cc1cc(C)c2cc3c(nc2c1)OC(=O)N(Cc1ccco1)C3,40*,10
CC1(C)Cc2c(c(N3CCCC3)nc3sc4c(NCCCN5CCOCC5)ncnc4c23)CO1,0,-5
Cc1ccccc1NC(=O)CNc1ccc(C#N)cc1,0,-6
O=C(Nc1ccc(Cc2ccncc2)cc1)c1ccccc1Br,11,-6
Cc1ccccc1CNC(=O)C1CCN(c2ccncc2)CC1,-6,-6
Cn1c(=O)c2c(C(=O)Nc3cccc(F)c3)cc(=O)n(C)c2n(C)c1=O,-7,-4
COC(=O)c1c(C)[nH]c(C(=O)C(C)OC(=O)CCC2CCCC2)c1C (stereo unspecified),79*,-6
O=C(Cn1cncc(-c2nc(-c3ccccc3)cs2)c1=O)NC1CCCC1,36*,30
CC(=O)Nc1ccc(SCC(=O)c2cc(C)n(CC3COc4ccccc4O3)c2C)cc1 (stereo unspecified),-19,-18
COc1cccc(/C=C/c2nc3ccccc3c(=O)n2-c2cc(C)cc(C)c2)c1OC,10,3
SMILES,USP28 inh,OTUD3 block
COc1ccc(-c2c3c(=O)n(C)c(=O)n(C)c3cn2CCO)cc1,/,1
CCOc1ccc(C(=O)Nc2cc(N3CCCS3(=O)=O)ccc2C)cc1,9,7
Cc1ccc(-n2ccn3c(CCC(=O)NCc4ccc(F)cc4)nnc3c2=O)cc1C,14,27
CC1O[C@@H](c2ccc3c(c2O)C(=O)C2=C(C3=O)[C@@]3(O)C(=O)C(O)[C@](C)(O)C[C@@]3(O)C=C2)CC[C@@H]1OC(=O)/C=C/C=C/C=C/[C@@H]1O[C@@](C)(C(=O)O)O[C@H]1C (stereo partly specified),48*,46*
COc1ccc(CCNC(=O)c2cnc3sc4c(n3c2=O)CCCC4)cc1,-10,-6
COc1ccc(/C=C/C(=O)Nc2cc(C)ccn2)cc1,46*,4
CCCc1nc2sc3c(NCCC(C)C)ncnc3c2c2c1CCC2,29,-15
Cc1nn(C)c(C)c1CNC(=O)C1CCN(c2nnc3ccc(C(F)(F)F)cn23)CC1,38*,6
O=C(c1cnc2oc3ccccc3c2c1)c1ccccc1O,11,5
Cc1noc(C)c1CN1CCC2(CC1)CCn1c(-c3ccnn3C)cnc12,8,11
Cc1ccc(NC(=O)Nc2ccc(C)n(CC(=O)Nc3cc(C)ccc3C)c2=O)cc1,30*,46*
COc1cccc(CNC(=O)N2CCN(S(C)(=O)=O)CC3(CC(=O)N(C)C3)C2)c1 (stereo unspecified),14,13
COc1cccc(NC(=O)c2nn(-c3cccc(F)c3)c(OC)cc2=O)c1,11,8
